T cruzi growth-1: T. cruzi intracellular proliferation inhibitors, primary screen, cell-based, beta-gal Tulahuen parasites, NIH3T3 host, luminescence. T. cruzi beta-gal in NIH3T3, GalScreen luminescence, 90 h. 77,000 compounds, 5.9% hits. inhibition, % at 8.34 µM;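 active means mean inhibition above about 93%, with at least 55% of replicates each passing it, limit read from the data, passing the limit was not always enough; inconclusive means only one of those two conditions holds; inactive means neither condition holds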
Pf Dd2 growth: P. falciparum Dd2 growth inhibitors, primary screen, SYBR Green fluorescence, single dose replicates | 72 h; stronger effect = lower value | activity change, % at 10 µM | 94,000 compounds, 2.3% hits | AID 1159554, 2015; in the data active means activity change below about -80%; inconclusive means no clear call, values can overlap the other calls
C diff HTS: C. difficile growth inhibitors, primary screen, HTS; Clostridium difficile clinical isolate growth, OD600, 24 h; stronger effect = lower value; growth activity, negative = inhibition, % at 16 µg/mL (by protocol); 86,000 compounds, 0.25% hits; AID 1259249, 2017;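 active means mean growth activity at or below -80% and every replicate also at or below -80%; inconclusive means mean at or below -80% but some replicate above -80%; inactive means mean growth activity above -80%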;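 further: 0% = DMSO wells and -100% = levofloxacin 16 µg/mL wells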
T cruzi growth-2: T. cruzi intracellular proliferation inhibitors, confirmation, cell-based, NIH3T3 host, beta-gal parasite, luminescence, cherry-pick; 5,600 compounds, 72% hits; shares compounds with T cruzi growth-1; inhibition, % at 8.35 µM; T. cruzi beta-gal in NIH3T3, GalScreen luminescence, 90 h;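 active means mean replicate inhibition above about 95% and at least 55% of replicates individually reaching it, limit read from the data; inconclusive means only one of the two criteria is met; inactive means neither criterion is met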
T cruzi growth-3: inhibitors of intracellular T. cruzi replication, confirmation, NIH3T3 host cells, beta-gal parasites, cherry-pick, set 2; shares compounds with T cruzi growth-1; T. cruzi beta-gal in NIH3T3, GalScreen luminescence, 90 h; inhibition, % at 2.09 µM; 5,600 compounds, 21% hits;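 active means mean inhibition above about 95%, with at least 55% of replicates also reaching it, limit read from the data; inconclusive means meets just one of the two conditions; inactive means meets neither condition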;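 further: plate controls were neutral control median for no effect and positive control median for full effect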
3T3 cytotox: cytotoxicity in mouse NIH/3T3 fibroblasts, confirmation, cytotoxicity control for T. cruzi proliferation inhibitor project, cell-based, cherry-pick, single point; shares compounds with T cruzi growth-1; NIH/3T3 viability, CellTiter-Glo ATP luminescence, 90 h; cytotoxicity (signal decrease), % at 8.35 µM; 5,600 compounds, 14% hits;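 active means mean signal decrease across replicates above about 35% based on untreated-well scatter, with enough replicates individually passing, limit read from the data; inconclusive means no rule stated though some were filed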;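 further: 0% = median of neutral control wells and 100% = median of positive control wells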
NIH3T3 tox 2: NIH/3T3 fibroblast cytotoxicity, confirmation, cytotoxicity control, cell-based, cherry-pick, single point, set 2 | shares compounds with T cruzi growth-1 | NIH/3T3 viability, CellTiter-Glo ATP luminescence, 90 h | inhibition, % at 24.9 µM | 5,600 compounds, 56% hits | AID 651744, 2012;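 active means mean loss of cell viability signal at or above a set limit, and enough replicates individually reaching it; inconclusive means meets only the mean limit or only the replicate share; inactive means meets neither condition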;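 further: 0% = median of neutral control wells and 100% = median of positive control wells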
* hit, by the source's call; u = inconclusive; x = no result given; + = active, no number. Shown are actives, neighbours in structure and some others; about 6.8% of the full set was active somewhere.

SMILES | T cruzi growth-1 | Pf Dd2 growth | C diff HTS | T cruzi growth-2 | T cruzi growth-3 | 3T3 cytotox | NIH3T3 tox 2
C/C=C/c1ccc(C2[C@@H]3CN(Cc4cocn4)C[C@H]2N3)cc1 (stereo partly drawn) | x | -76 | 4 | x | x | x | x
COc1ccc(C#Cc2ccc([C@@H]3[C@H](CO)N4CCCCN(C(=O)Cc5ccccc5)C[C@@H]34)cc2)cc1 | 112* | -77 | 9 | 101* | 105* | 22 | 106*
CC=Cc1ccc2n(c1=O)C[C@H]1[C@H](CO)[C@@H](C(=O)O)[C@@H]2N1S(=O)(=O)c1ccccc1C (mixture of isomers) | -10 | 9 | 6 | x | x | x | x
CCCNC(=O)N1[C@@H]2c3ccc(-c4ccccc4OC)c(=O)n3C[C@H]1[C@H](CO)[C@H]2C(=O)O | 9 | 9 | 1 | x | x | x | x
CC(C)NC(=O)N1[C@@H]2Cn3c(ccc(-c4cccc(C(=O)N(C)C)c4)c3=O)[C@H]1[C@@H](C(=O)O)[C@@H]2CO | -271 | x | -5 | x | x | x | x
CC[C@H]1C=C(C(=O)N[C@@]2(C(=O)O)C[C@H]2CC)[C@H]2CCC(=O)[C@H]2C1 | x | x | -1 | x | x | x | x
O=C(Cc1cccnc1)N1CCCCN2[C@@H](CO)[C@H](c3ccc(/C=C/c4ccccc4)cc3)[C@@H]2C1 | 105* | 8 | 52 | 104* | 73 | u | 104*
CCCC#Cc1ccc([C@@H]2[C@@H](CO)N3CCCCN(C(=O)Cc4ccccn4)C[C@H]23)cc1 | 86 | -16 | 1 | x | x | x | x
COc1ccc(-c2ccc([C@@H]3[C@H]4CN(C(=O)Cc5ccncc5)CCCCN4[C@H]3CO)cc2)cc1 | 84 | -8 | -10 | x | x | x | x
O=C(Cc1cccnc1)N1CCCCN2[C@H](CO)[C@H](c3ccc(/C=C/c4ccccc4)cc3)[C@@H]2C1 | 119* | 8 | -12 | 114* | 102* | u | 79*
CN(C)CC#Cc1ccc([C@H]2[C@@H](CO)N3CCCCN(C(=O)Cc4ccccn4)C[C@H]23)cc1 | 61 | 7 | 7 | x | x | x | x
N#Cc1cccc(-c2ccc([C@@H]3[C@H](CO)N4CCCCN(C(=O)Cc5ccccc5)C[C@@H]34)cc2)c1 | 100* | -24 | -5 | 104* | 40 | -1 | 57*

High-throughput results: PubChem BioAssay, Broad Institute
